Assay outcomes from PubChem.
T cruzi growth-1: T. cruzi proliferation inhibition; T. cruzi beta-gal in NIH3T3, GalScreen luminescence, 90 h; inhibition, % at 8.34 µM; hit rate 5.9% among 77,000; AID 624255;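 active means mean inhibition above about 93%, with at least 55% of replicates each passing it, limit read from the data, passing the limit was not always enough; inconclusive means only one of those two conditions holds; inactive means neither condition holds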
Pf Dd2 growth: P. falciparum Dd2 growth inhibition. activity change, % at 10 µM. hit rate 2.3% among 94,000. AID 1159554. SYBR Green, 72 h; stronger effect = lower value; in the data active means activity change below about -80%; inconclusive means no clear call, values can overlap the other calls
C diff growth: inhibitors of Clostridium difficile growth; Clostridium difficile clinical isolate growth, OD600, 24 h; stronger effect = lower value; growth activity, negative = inhibition, % at 16 µg/mL (by protocol); hit rate 0.25% among 86,000; AID 1259249;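 active means mean growth activity at or below -80% and every replicate also at or below -80%; inconclusive means mean at or below -80% but some replicate above -80%; inactive means mean growth activity above -80%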;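 further: 0% = DMSO wells and -100% = levofloxacin 16 µg/mL wells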
T cruzi growth-2: blocks T. cruzi growth in NIH3T3 host cells; inhibition, % at 8.35 µM; hit rate 72% among 5,600; T. cruzi beta-gal in NIH3T3, GalScreen luminescence, 90 h; AID 651739; shares compounds with T cruzi growth-1;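 active means mean replicate inhibition above about 95% and at least 55% of replicates individually reaching it, limit read from the data; inconclusive means only one of the two criteria is met; inactive means neither criterion is met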
T cruzi growth-3: Trypanosoma cruzi proliferation inhibition. shares compounds with T cruzi growth-1. T. cruzi beta-gal in NIH3T3, GalScreen luminescence, 90 h. AID 651740. inhibition, % at 2.09 µM. hit rate 21% among 5,600;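 active means mean inhibition above about 95%, with at least 55% of replicates also reaching it, limit read from the data; inconclusive means meets just one of the two conditions; inactive means meets neither condition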;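 further: plate controls were neutral control median for no effect and positive control median for full effect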
3T3 cytotox: cytotoxicity in mouse NIH/3T3 fibroblasts. shares compounds with T cruzi growth-1. cytotoxicity (signal decrease), % at 8.35 µM. hit rate 14% among 5,600. NIH/3T3 viability, CellTiter-Glo ATP luminescence, 90 h;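 active means mean signal decrease across replicates above about 35% based on untreated-well scatter, with enough replicates individually passing, limit read from the data; inconclusive means no rule stated though some were filed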;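 further: 0% = median of neutral control wells and 100% = median of positive control wells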
3T3 cytotox 2: cytotoxicity in mouse NIH/3T3 fibroblasts; hit rate 56% among 5,600; shares compounds with T cruzi growth-1; AID 651744; inhibition, % at 24.9 µM; NIH/3T3 viability, CellTiter-Glo ATP luminescence, 90 h;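 active means mean loss of cell viability signal at or above a set limit, and enough replicates individually reaching it; inconclusive means meets only the mean limit or only the replicate share; inactive means meets neither condition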;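 further: 0% = median of neutral control wells and 100% = median of positive control wells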
The depositor's hits bear a star; ? = inconclusive; · = not tested or not shown. Shown are actives, neighbours in structure and some others; about 6.8% of the full set was active somewhere.

SMILES	T cruzi growth-1	Pf Dd2 growth	C diff growth	T cruzi growth-2	T cruzi growth-3	3T3 cytotox	3T3 cytotox 2
C[C@H]1CN([C@@H](C)CO)C(=O)c2cc(/C=C/c3ccccc3)cnc2O[C@@H]1CN(C)C(=O)C1CCC1	?	-70	-2	?	28	5	18
C[C@@H]1CN([C@H](C)CO)S(=O)(=O)c2ccc(C#CCN(C)C)cc2O[C@@H]1CN(C)C(=O)c1ccccc1F	18	-29	0	·	·	·	·
Cc1noc(C)c1S(=O)(=O)Nc1ccc2c(c1)C(=O)N([C@@H](C)CO)C[C@@H](C)[C@@H](CN(C)C(=O)CCCN(C)C)OCCCC[C@@H](C)O2	1	11	-6	·	·	·	·
CC(C)NC(=O)N(C)C[C@H]1Oc2c(NC(=O)c3nc4ccccc4s3)cccc2C(=O)N([C@@H](C)CO)C[C@H]1C	75	-72	-3	·	·	·	·
C[C@@H]1CN([C@H](C)CO)S(=O)(=O)c2ccc(C#Cc3cccc(F)c3)cc2O[C@H]1CN(C)S(=O)(=O)c1ccccc1F	111*	-76	3	109*	106*	32	35*
C[C@@H]1CCCCO[C@H](CN(C)Cc2ccc(C(=O)O)cc2)[C@H](C)CN([C@@H](C)CO)C(=O)c2cc(NS(=O)(=O)c3cccs3)ccc2O1	-6	20	-1	·	·	·	·
CN1CCN(C(=O)C[C@@H]2C[C@H]3c4cc(NC(=O)Nc5ccc(F)cc5)ccc4O[C@H]3[C@H](CO)O2)CC1	-48	3	4	·	·	·	·
O=C(c1ccccn1)N1CC[C@@H]2[C@H](CO)Nc3ccc(-c4ccccc4F)cc3[C@@H]21	84	-5	-18	·	·	·	·
O=C(CN1CCOCC1)N1CCCCN2[C@H](C1)[C@@H](c1ccc(C#Cc3ccccc3)cc1)[C@@H]2CO	112*	-30	-10	107*	83	23	101*
C[C@H](CO)N1C[C@H](C)[C@H](CN(C)C(=O)Nc2ccc(F)cc2)OCCCC[C@H](C)Oc2ccc(NC(=O)Cc3ccccc3)cc2C1=O	104*	4	-1	101*	40	-21	6
COCC(=O)Nc1ccc2c(c1)OC[C@@H](C)NC[C@H](C)[C@H](OC)CN(C)C2=O	49	·	-1	·	·	·	·
O=C(CC1CC1)N1CC(=O)N2[C@H](CO)[C@@H](c3ccc(C#Cc4ccccc4)cc3)[C@H]2C1	·	-11	-23	·	·	·	·
OC[C@@H]1Nc2ccc(-c3ccccc3)cc2[C@H]2[C@@H]1CCN2Cc1ccccc1F	50	-23	71	·	·	·	·
CC(C)CC#Cc1ccc2c(c1)O[C@@H](CN(C)S(=O)(=O)c1ccc(F)cc1)[C@H](C)CN([C@@H](C)CO)S2(=O)=O	·	-68	18	·	·	·	·
C[C@H]1CN([C@@H](C)CO)C(=O)c2cc(NS(=O)(=O)c3ccccc3)ccc2O[C@@H]1CN(C)Cc1ccc(C(F)(F)F)cc1	104*	16	-2	70	64	24	39*
COc1ccccc1NC(=O)Nc1ccc2c(c1)OC[C@@H](C)N(Cc1ccccc1Cl)C[C@@H](C)[C@H](OC)CN(C)C2=O	127*	-97*	·	104*	112*	1	14
C[C@@H]1CCCCO[C@@H](CN(C)C(=O)CCC(F)(F)F)[C@@H](C)CN([C@H](C)CO)C(=O)c2cc(NC(=O)NC3CCCCC3)ccc2O1	21	-28	-2	·	·	·	·
COc1cccc(C(=O)Nc2ccc3c(c2)OC[C@H](C)N(C)C[C@@H](C)[C@@H](OC)CN(C)C3=O)c1	-34	14	-1	·	·	·	·
O=C(Nc1ccccc1)N1CCCCN2[C@H](CO)[C@@H](c3ccc(C#Cc4ccccc4)cc3)[C@@H]2C1	109*	9	56	89	103*	?	104*
COc1ccc2c3c(n(C)c2c1)[C@H](CO)N(Cc1ccc2c(c1)OCO2)CC31CN(C(=O)C2CC2)C1	·	-56	-4	·	·	·	·
COc1ccc2c3c(n(C)c2c1)[C@H](CO)N(CC1CCCCC1)CC31CN(C(C)=O)C1	·	-70	5	·	·	·	·
O=C(C[C@@H]1C=C[C@@H](NC(=O)C2CCOCC2)[C@H](CO)O1)Nc1nccs1	·	32	-3	·	·	·	·
C[C@@H]1CN([C@H](C)CO)C(=O)c2cc(NC(=O)C3CCCCC3)ccc2O[C@@H](C)CCCCO[C@H]1CN(C)S(=O)(=O)c1ccc(F)cc1	26	-80	3	·	·	·	·
CC(C)C#Cc1ccc2c(c1)O[C@H](CN(C)C(=O)c1cccc(F)c1)[C@H](C)CN([C@H](C)CO)S2(=O)=O	111*	-53	16	104*	52	22	39*
COCC(=O)N1[C@H](CO)[C@@H](c2ccccc2)[C@@H]1CN(C)C(=O)c1ccncc1	18	5	-5	·	·	·	·
SMILES	T cruzi growth-1	Pf Dd2 growth	C diff growth	T cruzi growth-2	T cruzi growth-3	3T3 cytotox	3T3 cytotox 2
O=C(C[C@@H]1CC[C@H](NS(=O)(=O)c2ccc(F)cc2)[C@@H](CO)O1)NCCc1ccncc1	-64	0	4	·	·	·	·
N#C[C@H]1[C@@H](c2ccccc2-c2ccc(F)cc2)[C@@H](CO)N1C(=O)NC1CCCCC1	·	61	7	·	·	·	·
CCS(=O)(=O)N1CC2(CN(Cc3ccc(F)cc3)[C@H](CO)c3c2c2ccc(OC)cc2n3C)C1	·	-55	8	·	·	·	·
Cn1cnc(S(=O)(=O)N2CCCCN3[C@@H](CO)[C@H](c4ccc(C#CC5CCCC5)cc4)[C@@H]3C2)c1	106*	-38	-10	72	-18	29	100*
CS(=O)(=O)N1[C@@H](C#N)[C@H](c2ccc(C#CC3CCCC3)cc2)[C@@H]1CO	?	17	-6	80	16	-11	-1
C[C@@H]1CN([C@H](C)CO)C(=O)c2cc(NC(=O)Nc3ccc(F)cc3)ccc2O[C@@H]1CN(C)Cc1ccc(-c2ccccc2)cc1	?	7	69	95*	89	111*	106*
C[C@@H](NC(=O)C[C@@H]1C=C[C@H](NC(=O)C2CCOCC2)[C@H](CO)O1)c1ccccc1	18	-4	-2	·	·	·	·
Cc1ccc(S(=O)(=O)N(C)C[C@H]2OCCCC[C@H](C)Oc3ccc(NC(=O)Nc4c(C)noc4C)cc3C(=O)N([C@@H](C)CO)C[C@@H]2C)cc1	-51	-68	0	·	·	·	·
OC[C@H]1Nc2ccc(-c3cccc(F)c3)cc2[C@@H]2[C@H]1CCN2Cc1ccncc1	97*	-62	-4	102*	81	21	89*
CNC[C@@H]1Oc2c(NC(=O)c3ccc(-c4nccs4)cc3)cccc2C(=O)N([C@@H](C)CO)C[C@H]1C	-2	-8	0	·	·	·	·
CCC(=O)N1C[C@@H](C)[C@H](OC)CN(C)C(=O)c2ccc(NC(=O)Nc3ccccc3)cc2OC[C@H]1C	-12	-50	-10	·	·	·	·
C[C@@H]1CN([C@H](C)CO)S(=O)(=O)c2ccc(-c3ccccc3)cc2O[C@H]1CN(C)S(=O)(=O)c1ccccc1F	112*	-66	-4	?	89	64*	37*
C[C@H](CO)N1C[C@H](C)[C@@H](CN(C)Cc2ccc(C(=O)Nc3ccccc3N)cc2)Oc2c(NC(=O)c3nc4ccccc4s3)cccc2C1=O	106*	-89*	·	108*	85	-31	11
